Assay results: PubChem BioAssay (EPA / NIEHS)
Several values for one entry are separate records, joined by “and”; a condition that tells them apart may be missing. Equal entries are not always repeated. Records with an inconclusive call do not appear. More than one record can exist for a structure, and the calls need not agree. Activity calls are given as the source filed them. The calls were made as follows, unless noted: active = hit-call score of the fitted dose curve at least 0.9, where 1 is the maximum; inactive = score below 0.9.

Experiments:
[1] = read-out: Monokine induced gamma interferon (MIG), CXCL9 (gene 4283); experiment: BSK_3C_MIG: BioMAP Diversity Plus: 3C Assay for Monokine induced gamma interferon (MIG) Biomarker Activity (AID 2283021); conditions: primary human endothelial cells (HUVEC); actives raise or lower the signal
Procedure, shortened: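 ELISA measurement of MIG in human umbilical vein endothelial cells 24 h after treatment. Cytotoxicity tracked by SRB staining in parallel cultures; gain or loss of signal fitted relative to DMSO.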

[2] = BSK_3C_SRB: Viability Assessment in the BioMAP Diversity Plus: 3C Assay (AID 2283023); conditions: primary human endothelial cells (HUVEC);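 also: fitted both ways against DMSO so a hit may be signal rise or drop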
Procedure, shortened: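 Absorbance at 560 nm of sulforhodamine B-stained (0.1%) total protein served as a cytotoxicity readout in human umbilical vein endothelial cells, 24 h after chemical treatment. Signal was fitted bidirectionally relative to DMSO.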

[3] = read-out: Matrix Metallopeptidase 1 (MMP1), MMP1 (gene 4312); experiment: BSK_BE3C_MMP1: BioMAP Diversity Plus: BE3C Assay for Matrix Metallopeptidase 1 (MMP1) Biomarker Activity (AID 2283024); conditions: primary human bronchial epithelial cells; actives raise or lower the signal
Procedure, shortened: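 ELISA measurement of MMP-1 after 24 h compound exposure of primary human bronchial epithelial cells. Changes in either direction fitted relative to DMSO; parallel SRB staining checked overt cytotoxicity.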

[4] = read-out: Pselectin, SELP (gene 6403); experiment: BSK_4H_Pselectin: BioMAP Diversity Plus: 4H Assay for Pselectin Biomarker Activity (AID 2283026); conditions: primary human endothelial cells (HUVEC); actives raise or lower the signal
Procedure, shortened: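 ELISA of surface P-selectin on HUVEC, 24 h after dosing, with parallel SRB staining (0.1% after 10% TCA fixation, 560 nm) for overt cytotoxicity. Activity fitted in both directions relative to DMSO.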

[5] = BSK_4H_SRB: Viability Assessment in the BioMAP Diversity Plus: 4H Assay (AID 2283027); conditions: primary human endothelial cells (HUVEC);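 also: cells exposed to compound for 24 h before staining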
Procedure, shortened: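 Cytotoxicity read-out in primary human endothelial cells: after 24 h compound exposure, cells were TCA-fixed (10%), stained with 0.1% SRB and absorbance taken at 560 nm. Values fitted in both directions relative to DMSO.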

[6] = read-out: Urokinase-type plasminogen activator receptor (uPAR), PLAUR (gene 5329); experiment: BSK_4H_uPAR: BioMAP Diversity Plus: 4H Assay for Urokinase-type plasminogen activator receptor (uPAR) Biomarker Activity (AID 2283030); conditions: primary human endothelial cells (HUVEC); actives raise or lower the signal
Procedure, shortened: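 Cell-surface uPAR ELISA signal, measured 24 h after dosing human umbilical vein endothelial cells, was analyzed with bidirectional fitting relative to DMSO. Parallel SRB staining of total protein tracked overt cytotoxicity.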

[7] = read-out: Vascular endothelial growth factor receptor 2 (Homo sapiens) (UniProt P35968); experiment: BSK_4H_VEGFRII: BioMAP Diversity Plus: 4H Assay for Vascular endothelial growth factor receptor 2 (VEGFR2) Biomarker Activity (AID 2283031); conditions: primary human endothelial cells (HUVEC); actives raise or lower the signal
Procedure, shortened: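 ELISA read-out of VEGFRII in primary human umbilical vein endothelium, taken 24 h after chemical treatment. Responses are expressed relative to DMSO, with bidirectional fitting.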

[8] = read-out: Human Leukocyte Antigen - DR isotype (HLADR), HLA-DRA (gene 3122); experiment: BSK_BE3C_HLADR: BioMAP Diversity Plus: BE3C Assay for Human Leukocyte Antigen - DR isotype (HLADR) Biomarker Activity (AID 2283032); conditions: primary human bronchial epithelial cells; actives raise or lower the signal
Procedure, shortened: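 Cell-surface HLA-DR ELISA readout at 24 h after dosing in the BE3C primary human lung bronchial epithelial system; gain or loss of signal against DMSO, with parallel sulforhodamine B staining of total protein for overt cytotoxicity.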

[9] = read-out: Vascular cell adhesion molecule 1 (VCAM1), VCAM1 (gene 7412); experiment: BSK_4H_VCAM1: BioMAP Diversity Plus: 4H Assay for Vascular cell adhesion molecule 1 (VCAM1) Biomarker Activity (AID 2283033); conditions: primary human endothelial cells (HUVEC); actives raise or lower the signal
Procedure, shortened: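 VCAM-1 ELISA read 24 h after chemical dosing of HUVEC in the BioMAP 4H system, with gain or loss of signal fitted relative to DMSO. Parallel SRB staining (560 nm) checked overt cytotoxicity.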

[10] = read-out: Interferon-gamma inducible Protein 10 (IP10), CXCL10 (gene 3627); experiment: BSK_BE3C_IP10: BioMAP Diversity Plus: BE3C Assay for Interferon-gamma inducible Protein 10 (IP10) Biomarker Activity (AID 2283034); conditions: primary human bronchial epithelial cells; actives raise or lower the signal
Procedure, shortened: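 IP-10 quantified by ELISA in human primary bronchial epithelial cell cultures at 24 hours post-dosing. Gain or loss of signal fitted relative to DMSO; parallel SRB staining assessed overt cytotoxicity.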

[11] = read-out: Monokine induced gamma interferon (MIG), CXCL9 (gene 4283); experiment: BSK_BE3C_MIG: BioMAP Diversity Plus: BE3C Assay for Monokine induced gamma interferon (MIG) Biomarker Activity (AID 2283035); conditions: primary human bronchial epithelial cells; actives raise or lower the signal;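 also: MIG protein measured by ELISA in BE3C cultures after 24 h of dosing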
Procedure, shortened: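 ELISA quantified MIG after 24 h exposure of primary bronchial epithelial cultures, analysed in both directions relative to DMSO. Cytotoxicity tracked in parallel cultures by sulforhodamine B staining.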

[12] = read-out: Plasminogen activator inhibitor-1 (PAI1), SERPINE1 (gene 5054); experiment: BSK_BE3C_PAI1: BioMAP Diversity Plus: BE3C Assay for Plasminogen activator inhibitor-1 (PAI1) Biomarker Activity (AID 2283037); conditions: primary human bronchial epithelial cells; actives raise or lower the signal
Procedure, shortened: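 PAI-1 was measured by ELISA in human primary bronchial epithelial cultures 24 h after chemical dosing, with cytotoxicity checked by SRB total-protein staining in parallel cultures. Activity was fitted in both directions relative to DMSO.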

[13] = read-out: urokinase plasminogen activator (uPA), PLAU (gene 5328); experiment: BSK_BE3C_uPA: BioMAP Diversity Plus: BE3C Assay for urokinase plasminogen activator (uPA) Biomarker Activity (AID 2283038); conditions: primary human bronchial epithelial cells; actives raise or lower the signal;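 also: uPA protein level quantified by ELISA in cell cultures; uPA read one day after compound addition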
Procedure, shortened: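 Bronchial epithelial cells (human, primary); chemical 24 h; uPA by ELISA; bidirectional fit vs DMSO. SRB (0.1%, after 10% TCA fixation, 560 nm) in parallel cultures for cytotoxicity.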

[14] = read-out: Urokinase-type plasminogen activator receptor (uPAR), PLAUR (gene 5329); experiment: BSK_BE3C_uPAR: BioMAP Diversity Plus: BE3C Assay for Urokinase-type plasminogen activator receptor (uPAR) Biomarker Activity (AID 2283039); conditions: primary human bronchial epithelial cells; actives raise or lower the signal;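 also: cells exposed to compound for one day before measurement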
Procedure, shortened: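 uPAR levels were measured by ELISA after 24 h compound treatment of primary human bronchial epithelial cells, fitted in both directions relative to DMSO. Parallel SRB staining served as the cytotoxicity read-out.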

[15] = read-out: Interleukin-6 (IL6), IL6 (gene 3569); experiment: BSK_CASM3C_IL6: BioMAP Diversity Plus: CASM3C Assay for Interleukin-6 (IL6) Biomarker Activity for (AID 2283040); conditions: primary human coronary artery smooth muscle cells; actives raise or lower the signal
[16] = target: human Vitamin D Receptor (VDR), VDR (gene 7421) (UniProt P11473); experiment: ATG_VDR_TRANS: Attagene TRANS-FACTORIAL HepG2 Assay for human Vitamin D Receptor (VDR) (AID 2283022; active = hit-call score of the fitted dose curve at least 0.9, where 1 is the maximum)
Chain of human Vitamin D Receptor (VDR), VDR (gene 7421) (P11473 whole entry, looked up, the tested form may be a part): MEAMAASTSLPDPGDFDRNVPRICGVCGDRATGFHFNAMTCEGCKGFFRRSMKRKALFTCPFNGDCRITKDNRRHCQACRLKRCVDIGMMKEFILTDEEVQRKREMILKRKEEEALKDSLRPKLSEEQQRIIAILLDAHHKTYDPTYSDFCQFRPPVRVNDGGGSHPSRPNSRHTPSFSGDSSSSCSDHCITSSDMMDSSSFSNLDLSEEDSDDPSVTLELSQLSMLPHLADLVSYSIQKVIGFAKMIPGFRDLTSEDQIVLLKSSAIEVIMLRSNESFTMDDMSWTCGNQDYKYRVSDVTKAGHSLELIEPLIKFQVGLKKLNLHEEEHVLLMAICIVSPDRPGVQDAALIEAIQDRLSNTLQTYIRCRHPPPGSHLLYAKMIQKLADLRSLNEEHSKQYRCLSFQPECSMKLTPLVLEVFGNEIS
Procedure, shortened: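 Steps: transfect HepG2 with GAL4-UAS-driven reporter constructs; dose compounds 24 h; isolate RNA, reverse-transcribe, PCR-amplify with 6-FAM-labelled primer extension and HpaI digestion; quantify fragments by capillary electrophoresis relative to DMSO.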

[17] = BSK_3C_Vis: BioMAP Diversity Plus: 3C Assay for Morphology Visualization (AID 2283025); conditions: primary human endothelial cells (HUVEC);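 also: fitted both ways so gain or loss versus DMSO counts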
Procedure, shortened: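 Light-microscopy visualization of HUVEC cultures at 24 h post-treatment, with DMSO as baseline for bidirectional fitting.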

[18] = read-out: Transforming growth factor beta 1 (TGFb1), TGFB1 (gene 7040); experiment: BSK_BE3C_TGFb1: BioMAP Diversity Plus: BE3C Assay for Transforming growth factor beta 1 (TGFb1) Biomarker Activity (AID 2283036;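 also: TGF-b1 protein level measured by ELISA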); conditions: primary human bronchial epithelial cells; actives raise or lower the signal
Procedure, shortened: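 ELISA readout of TGF-b1 from human lung bronchial epithelial primary cells, taken 24 h post-treatment. Gain or loss of signal fitted relative to DMSO baseline, with parallel SRB staining for overt cytotoxicity.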

Measured: AC50

CC(CN=Cc1ccccc1O)N=Cc1ccccc1O (centres undefined)
active: [15] 8.95 µM
inactive: [1] | [2] | [3] | [4] | [5] | [6] | [7] | [8] | [9] | [10] | [11] | [12] | [13] | [14] | [15]

CCNCCO
inactive: [16]

CSc1c(Cl)c(Cl)c(Cl)c(Cl)c1Cl
inactive: [16]

CCOC(=O)C(C#N)=C(c1ccccc1)c1ccccc1
inactive: [1] | [4] | [5] | [6] | [7] | [8] | [9] | [10] | [11] | [12] | [13] | [14] | [15]
active: [2] 25.6 µM and 20 µM | [3] 25.2 µM and 31.1 µM | [9] 36.9 µM

CC(C)Nc1nc(N)nc(Cl)n1
inactive: [16]

CCCCCCCCCCCCN1CCCCCC1=O
inactive: [16]

CCCCCCCC/C=C\CCCCCCCC(=O)OCC
inactive: [16]

COCCOCCOCCO
inactive: [16]

CC1(C)COCN1
inactive: [16]

COc1ccc(CCO)cc1
inactive: [16]

CCOC(=O)[C@@H](C)Oc1ccc(Oc2nc3ccc(Cl)cc3o2)cc1
inactive: [16]

CCCN(CCC)S(=O)(=O)c1ccc(C(=O)O)cc1
inactive: [16]

C=C(C)C(=O)OCCOCCOCCOCCOC(=O)C(=C)C
not listed: [16]
inactive: all other assays above
